Source: PubChem BioAssay (NCI)
Compounds without any hit were thinned out: in the full panel of roughly 83,000, 20% have a hit.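 Plates (96-well) were seeded with cells, treated with compound at one concentration, and incubated for 48 hours before percent growth was determined.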 Unmarked numbers belong to inactive results. Activity calls are given as the source filed them. Rule for the calls: active = growth percent below 10; inactive = the rest.

Columns and labels:
Test in all cases: NCI-60 one-dose screen, 48 h (100 = growth as untreated, 0 = no growth, -100 = all killed)
[1] = system: SR leukemia; details: 10 µM unless noted
[2] = system: RPMI-8226 leukemia; details: 10 µM unless noted
[3] = system: OVCAR-8 ovarian; details: 10 µM unless noted
[4] = system: OVCAR-5 ovarian; details: 10 µM unless noted
[5] = system: OVCAR-4 ovarian; details: 10 µM unless noted
[6] = system: SK-OV-3 ovarian; details: 10 µM unless noted
[7] = system: IGROV1 ovarian; details: 10 µM unless noted
[8] = system: OVCAR-3 ovarian; details: 10 µM unless noted
[9] = system: NCI/ADR-RES ovarian; details: 10 µM unless noted
[10] = system: T-47D breast; details: 10 µM unless noted
[11] = system: BT-549 breast; details: 10 µM unless noted
[12] = system: MDA-MB-435 melanoma; details: 10 µM unless noted
[13] = system: SW-620 colon; details: 10 µM unless noted
[14] = system: MCF7 breast; details: 10 µM unless noted
[15] = system: HCT-116 colon; details: 10 µM unless noted
[16] = system: HCC-2998 colon; details: 10 µM
[17] = system: KM12 colon; details: 10 µM unless noted

| Structure (SMILES) | growth [1] | growth [2] | growth [3] | growth [4] | growth [5] | growth [6] | growth [7] | growth [8] | growth [9] | growth [10] | growth [11] | growth [12] | growth [13] | growth [14] | growth [15] | growth [16] | growth [17] |
| --- | --- | --- | --- | --- | --- | --- | --- | --- | --- | --- | --- | --- | --- | --- | --- | --- | --- |
| COc1cc(F)c(F)c(Nc2ccc(I)cc2F)c1NS(=O)(=O)C1(C[C@H](O)CO)CC1 | 57.7% | 37.8% | 45.7% | 13.5% | 46% | 51.3% | 9.36% (active) | 83.1% | 45.5% | 22.6% | 62.1% | 24.3% | 19.3% | 61.5% | 11.2% | -23.6% (active) | 24.2% |
| Cc1nc2cc(-c3nn(C(C)C)c4ncnc(N)c34)ccc2o1 | -0.778% (active) | -9.63% (active) | -29.1% (active) | -11.3% (active) | -27.4% (active) | -40.9% (active) | -39% (active) | 2.45% (active) | -22.5% (active) | -39.9% (active) | -14.5% (active) | -20.5% (active) | 2.48% (active) | -4.42% (active) | 7.77% (active) | -8.93% (active) | 0.531% (active) |
| C[C@@H](Oc1cc(-c2cnn(C3CCNCC3)c2)cnc1N)c1c(Cl)ccc(F)c1Cl | -35.7% (active) | -43.3% (active) | -27.5% (active) | -28.7% (active) | -23.9% (active) | -39.4% (active) | -24.5% (active) | 6.67% (active) | 2.26% (active) | -65.8% (active) | -42.3% (active) | -90.6% (active) | -59.9% (active) | -66.1% (active) | -73.1% (active) | -73.2% (active) | -61.2% (active) |
| C[C@@H](Nc1cc(F)cc(F)c1)c1cc(C(=O)N(C)C)cc2c(=O)cc(N3CCOCC3)oc12 | 53.5% | 84.4% | 57.9% | 54.5% | 88.2% | 3.43% (active) | -13.3% (active) | 40% | 85.4% | -12.4% (active) | 34.2% | 64.8% | 60.5% | 25.2% | 55.8% | 55.3% | 66.5% |
| O=C1C=CC2(NN=C(c3ccccc3)N2c2cccc(Cl)c2)C(Cl)=C1 (centres undefined) | 67.3% | 58.6% | 76% | 92.3% | 70.5% | 70.7% | 87.1% | 84.9% | 89.7% | 37.9% | 88.5% | 86.3% | 90.2% | 79% | 73.4% | 105% | 78.1% |
| COCC(=O)NC/C=C/c1ccc2ncnc(Nc3ccc(Oc4ccc(C)nc4)c(C)c3)c2c1 | 22.5% | 50.6% | 38.5% | 21.6% | 40.1% | -18.6% (active) | -8.37% (active) | 63.3% | 57.1% | -0.662% (active) | 62% | 32.9% | 47.9% | 49.1% | 29.3% | 36.6% | 28.8% |
| COc1cc2c(Oc3ccc4[nH]c(C)cc4c3F)ncnc2cc1OCCCN1CCCC1 | 84.3% | 110% | 97.1% | 78.4% | 74% | 82.1% | 46.6% | 87.4% | 88.5% | 82.5% | 85.5% | 99.6% | 102% | 89.8% | 89.3% | 102% | 96.7% |
| CN(C)C[C@@H]1CCn2cc(c3ccccc32)C2=C(C(=O)NC2=O)c2cn(c3ccccc23)CCO1 | -11.8% (active) | -18.8% (active) | -0.0404% (active) | -7.31% (active) | -45.9% (active) | 6.11% (active) | -13.1% (active) | 1.36% (active) | 6.82% (active) | 21.2% | -3.62% (active) | 20.2% | -57.6% (active) | -58.8% (active) | -69.4% (active) | 22% | 3.55% (active) |
| O=C(c1ccc(F)c(F)c1Nc1ccc(I)cc1F)N1CC(O)([C@@H]2CCCCN2)C1 | -15.2% (active) | 26.7% | 47.9% | 7.14% (active) | 27.8% | 29.2% | 2.25% (active) | 58.7% | 39.7% | 11.8% | 47.1% | 21% | 17.5% | 14.1% | 5.24% (active) | -51.9% (active) | 12.1% |
| CCN(CCO)CCCOc1ccc2c(Nc3cc(CC(=O)Nc4cccc(F)c4)[nH]n3)ncnc2c1 | 12.3% | 72.5% | 49.8% | 20.7% | 48.4% | 68.3% | 16.4% | 44.4% | 70.7% | 19.6% | 54.7% | 11.1% | 15.6% | 6.03% (active) | 11.1% | 4.66% (active) | 15.9% |
| CNC(=O)CN1CCC(Oc2cc3c(Nc4cccc(Cl)c4F)ncnc3cc2OC)CC1 | 63.8% | 70.9% | 45.6% | 25.3% | 70.5% | -22.4% (active) | -25.2% (active) | 46.3% | 56.6% | -11.2% (active) | 93.5% | 98.2% | 71.5% | 51.1% | 54.7% | 83.2% | 81.4% |
| Cn1c(=O)c(F)c(Nc2ccc(I)cc2F)c2c(=O)n(C[C@@H](O)CO)cnc21 | 52.4% | 61.2% | 43.9% | 6.95% (active) | 55.8% | 44.8% | 10.5% | 86.9% | 60.6% | 63.7% | 60.6% | 44.3% | 21.6% | 83.8% | 9.17% (active) | -37.7% (active) | 19.9% |
| O=C(O)C1(Cc2cccc(Nc3nccs3)n2)CCC(Oc2cccc(Cl)c2F)CC1 (centres undefined) | 47.5% | 59.8% | 56.6% | 80.1% | 106% | 62.7% | 76.7% | 71.2% | 46.4% | 50.9% | 84.4% | 49.6% | 74.9% | 46.7% | 45% | 95.3% | 19.3% |
| CNC(=O)c1cc(Oc2ccc(NC(=O)Nc3ccc(Cl)c(C(F)(F)F)c3)c(F)c2)ccn1 | -32.6% (active) | -34% (active) | -1.84% (active) | 3.12% (active) | 8.63% (active) | -16.7% (active) | -20.8% (active) | 0.719% (active) | -14.3% (active) | -34.5% (active) | -31.3% (active) | -57% (active) | -8.01% (active) | -26.6% (active) | -37.3% (active) | -80.8% (active) | -32.3% (active) |
| O=c1[nH]ccc2c(S(=O)(=O)N3CCCNCC3)cccc12 | 83.3% | 106% | 90.4% | 62.9% | 89.5% | -0.289% (active) | 31.2% | 60.7% | 75.4% | 37.7% | 61.3% | 88% | 91.1% | 85.9% | 81.5% | 92.2% | 93.3% |
| O=C(Nc1cccc(Cl)c1)Nc1ncc(CCNc2ncnc3ccsc23)s1 | 19.3% | 7.45% (active) | 1.53% (active) | 64.6% | 24.6% | 47.5% | 36% | 38.3% | 9.39% (active) | -16.9% (active) | 0.164% (active) | 12.5% | 62.6% | 11.8% | 17.9% | 80.1% | 11.4% |
| C[C@@H](Oc1cc(-n2cnc3ccc(CN4CCN(C)CC4)cc32)sc1C(N)=O)c1ccccc1C(F)(F)F | -19.6% (active) | 34.2% | 5.18% (active) | 19.9% | 33.8% | -2.74% (active) | 16.8% | 38% | 18.5% | 40.8% | 24.9% | 9.74% (active) | 13.6% | 17.7% | 17.6% | 14.1% | 10.3% |
